NLRP3 yeast inh – inhibitors of NALP3 inflammasome in yeast; inhibition, % at 10 µM; 0.39% of 330,000 active; Yeast reconstituted NLRP3/ASC/caspase-1, beta-gal luminescence, 24 h;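 active = inhibition of 50% or more; inactive = inhibition below 50%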;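 note: plate controls were induced DMSO wells for no effect and uninduced yeast grown without galactose for full effect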
tim23-1 inh – inhibits growth of tim23-1 mutant yeast | S. cerevisiae tim23-1 growth, BacTiter-Glo luminescence, 24 h | 1.3% of 330,000 active | inhibition, % at 20 µM | AID 463212;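 active = growth inhibition of the mutant yeast at or above 50%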;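 note: temperature-sensitive mutant grown at 25 °C; plate controls were DMSO-treated mutant yeast for no effect and medium wells lacking yeast for full effect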
TIM10 inh – growth inhibitors of TIM10 yeast strain; S. cerevisiae TIM10 strain growth, BacTiter-Glo luminescence, 24 h; inhibition, % at 10 µM; 1.4% of 330,000 active;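 active = inhibition of 40% or more at the single tested concentration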;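 note: wild-type TIM10 isogenic control strain grown at permissive 25 °C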
tim10-1 inh – growth inhibitors of tim10-1 mutant yeast; S. cerevisiae tim10-1 ts strain growth, BacTiter-Glo, 24 h; inhibition, % at 20 µM; 2.2% of 330,000 active;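 active = inhibition of at least 40%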;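 note: mutant grown at 25 °C; 0% = DMSO wells with yeast and 100% = wells holding no yeast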
NALP1 yeast inh – inhibitors of NALP1 inflammasome in yeast; S. cerevisiae NALP1/ASC/caspase-1 growth, X-gal OD620, 72 h; inhibition, % at 10 µM; 0.61% of 280,000 active; AID 2071; in the data active = inhibition mostly above about 24%, no sharp cut-off; inactive = mostly below about 32%
NALP3 yeast conf – confirmation of NALP3 inhibitors in yeast; shares compounds with NLRP3 yeast inh; yeast expressing human NALP3, luminescence; inhibition, % at 10 µM; 81% of 1,300 active; in the data active = inhibition above about 48%
Casp1-ASC yeast – caspase-1-ASC yeast counter-screen hit; shares compounds with NLRP3 yeast inh; yeast expressing Caspase-1-ASC, luminescence counter screen; 66% of 1,000 active; AID 488784; inhibition, % at 10 µM
NALP3 retest – retest-confirmed inhibitor of NALP3 in yeast | AID 488794 | inhibition, % at 10 µM | shares compounds with NLRP3 yeast inh | 53% of 1,000 active | yeast expressing human NALP3, luminescence read-out
tim10-1 confirm – confirmation of tim10-1 mutant yeast growth inhibitors | AID 463213 | inhibition, % at 20 µM | S. cerevisiae tim10-1 ts strain growth, BacTiter-Glo, 24 h | 56% of 7,400 active | shares compounds with tim10-1 inh;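 active = inhibition of yeast growth at or above a set limit in either of two repeat tests at 20 µM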;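 note: tim10-1 mutant grown at permissive 25 °C to find synthetic lethal compounds; 0% = DMSO yeast wells and 100% = medium wells without yeast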
tim10 confirm – confirmation of TIM10 yeast growth inhibitors; AID 463215; 63% of 4,600 active; inhibition, % at 10 µM; shares compounds with TIM10 inh; S. cerevisiae tim10 strain growth, BacTiter-Glo luminescence, 24 h;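 active = inhibition of yeast growth at or above a set limit in either of two replicates at 10 µM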;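 note: this counterscreen used the strain with wild-type TIM10; 0% = yeast with DMSO and 100% = medium wells lacking yeast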
tim23-1 conf – tim23-1 yeast growth inhibition, confirmed; shares compounds with tim23-1 inh; S. cerevisiae tim23-1 growth, BacTiter-Glo luminescence, 24 h; inhibition, % at 20 µM; 83% of 4,400 active; AID 463218;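 active = inhibition above about 39% in either of two replicate wells at 20 µM, limit read from the data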;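 note: temperature-sensitive tim23-1 mutant grown at 25 °C; 0% = DMSO wells with yeast and 100% = medium wells without yeast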
The depositor's hits bear a star; / = no result shown. Compounds with a hit are over-represented: about 4.1% of the library has one in this group of screens. Cut-off read from the data, not from the text of the source, unless noted: active = inhibition above about 50%; inactive = the rest.

SMILES | NLRP3 yeast inh | tim23-1 inh | TIM10 inh | tim10-1 inh | NALP1 yeast inh | NALP3 yeast conf | Casp1-ASC yeast | NALP3 retest | others
O=C1NC(=O)N(CCC2=CCCCC2)C(=O)/C1=C\c1cccs1 | 14 | 23 | 6 | 18 | 23 | / | / | /
CCOc1ccccc1CN1C2CCC1CC(c1ccc(C)cc1)C2 (stereo unspecified) | 18 | -4 | 11 | 2 | 33 | / | / | /
O=P(Nc1ccccc1Cl)(c1ccccc1)c1nc2c(s1)CCCC2 (stereo unspecified) | -86 | 35 | 41* | 37 | 0 | / | / | / | tim10 confirm=21
CC(C)(C)c1cc(C=C(C#N)C#N)cc(C(C)(C)C)c1O | 76* | 62* | 70* | 78* | / | 91* | 98* | 96* | tim10-1 confirm=82*;tim10 confirm=83*;tim23-1 conf=72*
N#CC(C#N)=Cc1ccc(-c2ccccc2)o1 | 73* | 26 | 31 | 18 | 35 | 74* | / | /
N#CC(C#N)=NNc1ccc(-n2ccc(C(F)(F)F)n2)cc1 | 38 | 51* | 48* | 50* | / | / | / | / | tim10-1 confirm=59*;tim10 confirm=23;tim23-1 conf=61*
COc1cccc(N2C(=O)NC(=O)/C(=C/c3ccc([N+](=O)[O-])s3)C2=O)c1 | 2 | 65* | 87* | 73* | / | / | / | / | tim10-1 confirm=69*;tim10 confirm=29;tim23-1 conf=78*
Fc1ccc(C[n+]2c(-c3ccccc3)cc(-c3ccccc3)cc2-c2ccccc2)cc1 | 16 | 41 | 49* | 55* | / | / | / | / | tim10-1 confirm=52*;tim10 confirm=59*
O=c1[nH]c(=S)n(Cc2ccc(F)cc2)c(O)c1C=NCc1ccc2c(c1)OCO2 | 17 | -36 | -25 | -21 | / | / | / | /
CCn1nc(/C=C/c2ccccc2)nc2c(=O)n(C)c(=O)nc1-2 | 22 | 93* | 96* | 93* | -2 | / | / | / | tim10-1 confirm=95*;tim10 confirm=98*;tim23-1 conf=91*
Cc1c2ccncc2c(C)c2c1[nH]c1ccccc12 | 82* | 56* | 57* | 63* | 95* | 93* | 72* | 40 | tim10-1 confirm=31;tim10 confirm=70*;tim23-1 conf=62*
Oc1ccc(/C=N/NP(=S)(c2ccccc2)c2ccccc2)cc1 | 56* | 42 | 26 | 26 | 23 | 74* | 65* | 57*
C[C@]12CCC(=O)C[C@H]1CC[C@@H]1[C@@H]2CC[C@]2(C)C(=O)CC[C@@H]12 | 66* | 29 | 7 | 13 | / | 70* | 61* | 49
CCOC(=O)c1ccc(N2C(=O)CC(N3CC=C(c4ccc(F)cc4)CC3)C2=O)cc1 (stereo unspecified) | -3 | 19 | 57* | 63* | 5 | / | / | / | tim10-1 confirm=62*;tim10 confirm=44*
c1ccc2nc(N3CCNCC3)ccc2c1 | 10 | 2 | 0 | -33 | / | / | / | /
Cc1ccc(OCCOc2cccc(C=C3C(=O)NC(=O)NC3=O)c2)cc1 | 13 | 23 | 8 | 12 | 6 | / | / | /
CCCNC(=O)c1c(N)n(CC2CCCO2)c2nc3ccccc3nc12 (stereo unspecified) | 8 | 31 | 26 | 45* | 1 | / | / | / | tim10-1 confirm=14
CCN(CC)c1ccc(/C=C/[N+](=O)[O-])cc1 | 11 | 44 | 4 | -7 | -12 | / | / | /
Cn1c(O)c(C(c2ccccn2)c2c(O)n(C)c(=S)n(C)c2=O)c(=O)n(C)c1=S | 8 | 9 | -18 | 9 | -2 | / | / | /
C[C@]12CC(=CO)C(=O)C[C@@H]1CC[C@@H]1[C@@H]2CC[C@@]2(C)[C@H]1CC[C@]2(C)O | / | / | / | / | 16 | / | / | /
CC1CCCC(NC(=O)COC(=O)c2cn(C)c3ccccc23)C1C (stereo unspecified) | 13 | 32 | 16 | 19 | / | / | / | /
CCN(CC)c1ccc(N=Cc2c(O)n(-c3ccccc3)c(=O)[nH]c2=O)cc1 | 11 | 20 | 41* | 27 | / | / | / | / | tim10 confirm=19
Cc1ccc(/C=C2\C(=O)NC(=S)N(c3ccc(F)cc3)C2=O)s1 | -7 | 55* | 43* | 70* | -2 | / | / | / | tim10-1 confirm=36*;tim10 confirm=38*;tim23-1 conf=72*
CCCCn1c(O)c(C(CC)=Nc2ccc(OCC)cc2)c(=O)[nH]c1=O | 18 | 18 | 37 | 27 | 8 | / | / | /
Cc1cc(OCC(=O)NCc2ccc(S(N)(=O)=O)cc2)c2c3c(c(=O)oc2c1)CCC3 | 1 | 4 | -2 | 3 | 20 | / | / | /
SMILES | NLRP3 yeast inh | tim23-1 inh | TIM10 inh | tim10-1 inh | NALP1 yeast inh | NALP3 yeast conf | Casp1-ASC yeast | NALP3 retest | others
C[C@]12CCC3C(CC[C@H]4C[C@@H](O)CC[C@]34C)C1CC[C@@H]2N (stereo partly specified) | 36 | 13 | 2 | -24 | / | / | / | /
COc1ccc(N2C(=O)NC(=O)/C(=C/c3ccc([N+](=O)[O-])s3)C2=O)cc1 | 7 | 61* | 90* | 62* | / | / | / | / | tim10-1 confirm=71*;tim10 confirm=69*;tim23-1 conf=76*
N[C@@H](Cc1c[nH]c2ccccc12)c1nnc(SCc2ccc(F)cc2)o1 | / | / | / | / | 7 | / | / | /
C[C@]12CCC3C(CC[C@H]4C[C@H](O)CC[C@]34C)C1[C@@H](O)[C@@H](O)[C@@H]2O (stereo partly specified) | 38 | 4 | -13 | -8 | / | / | / | /
CCc1ccccc1NC(=O)CSc1nnc([C@@H](N)Cc2c[nH]c3ccccc23)o1 | 1 | 26 | 29 | 23 | 20 | / | / | /
CN(C)c1ccc(NC(=O)CN2C(=O)CN=C(c3ccccc3)c3cc(Cl)ccc32)cc1 | 25 | 32 | 13 | 34 | 22 | / | / | /
NCc1cc(=O)[nH]o1 | 8 | -22 | 2 | -15 | / | / | / | /
OC(Cn1c2ccccc2c2ccccc21)C[n+]1cccc2ccccc21 (stereo unspecified) | 23 | 33 | 57* | 49* | 5 | / | / | / | tim10-1 confirm=43*;tim10 confirm=43*
CC(=O)OC[C@]12CCC(C)=C[C@H]1O[C@@H]1[C@H](O)[C@@H](OC(C)=O)[C@@]2(C)[C@]12CO2 | 19 | 26 | 26 | 54* | -7 | / | / | / | tim10-1 confirm=49*
